Test results: the supplement of paper PMC7411054
Structures can show the parent of a compound that is named as a salt.

Assays:
Details in all cases: treatment time: 24 h
[1] = tested on: A549-ACTB-RAB5A; assay: lowest phenotypically active concentration; higher = less potent
Summary of the method: (§1)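 Phenotypic activity depended on meeting both a deviation and a reproducibility criterion. The fifteen gene-edited A549, HepG2 and WPMY1 reporter lines were treated at 0.3, 1, 3 or 9 µM for 24 h, four wells each, then imaged live with features normalised to solvent control wells. Deviation required ≥3 of 4 wells past the 95th percentile of control Euclidean distances, and reproducibility a median replicate Pearson correlation above the 95th percentile of non-replicates.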

[2] = tested on: A549-ACTB-RAB5A; assay: phenotypically active (imaging signature differs from DMSO and reproducible) at any of 0.3-9 uM (binary (1 = active, 0 = inactive)); higher = active
Summary of the method: as §1

[3] = tested on: A549-CANX-COX4; assay: as above
Summary of the method: as §1

[4] = tested on: A549-GM130-SQSTM1; assay: as above
Summary of the method: as §1

[5] = tested on: A549-TP53BP1-CLTA; assay: as above
Summary of the method: as §1

[6] = tested on: A549-TUBA1B-RELA; assay: as above
Summary of the method: as §1

[7] = tested on: HepG2-ACTB-RAB5A; assay: as above
Summary of the method: as §1

[8] = tested on: HepG2-CANX-COX4; assay: as above
Summary of the method: as §1

[9] = tested on: HepG2-GM130-SQSTM1; assay: as above
Summary of the method: as §1

[10] = tested on: HepG2-TP53BP1-CLTA; assay: as above
Summary of the method: as §1

[11] = tested on: HepG2-TUBA1B-RELA; assay: as above
Summary of the method: as §1

[12] = tested on: WPMY1-ACTB-RAB5A; assay: as above
Summary of the method: as §1

[13] = tested on: WPMY1-CANX-COX4; assay: as above
Summary of the method: as §1

[14] = tested on: WPMY1-GM130-SQSTM1; assay: as above
Summary of the method: as §1

[15] = tested on: WPMY1-TP53BP1-CLTA; assay: as above
Summary of the method: as §1

[16] = tested on: WPMY1-TUBA1B-RELA; assay: as above
Summary of the method: as §1

[17] = tested on: A549-CANX-COX4; assay: lowest phenotypically active concentration; higher = less potent
Summary of the method: as §1

[18] = tested on: A549-GM130-SQSTM1; assay: as above
Summary of the method: as §1

[19] = tested on: A549-TP53BP1-CLTA; assay: as above
Summary of the method: as §1

[20] = tested on: A549-TUBA1B-RELA; assay: as above
Summary of the method: as §1

| Structure (SMILES) | lowest phenotypically active concentration [1] [µM] | phenotypically active [2] | phenotypically active [3] | phenotypically active [4] | phenotypically active [5] | phenotypically active [6] | phenotypically active [7] | phenotypically active [8] | phenotypically active [9] | phenotypically active [10] | phenotypically active [11] | phenotypically active [12] | phenotypically active [13] | phenotypically active [14] | phenotypically active [15] | phenotypically active [16] | lowest phenotypically active concentration [17] [µM] | lowest phenotypically active concentration [18] [µM] | lowest phenotypically active concentration [19] [µM] | lowest phenotypically active concentration [20] [µM] |
| --- | --- | --- | --- | --- | --- | --- | --- | --- | --- | --- | --- | --- | --- | --- | --- | --- | --- | --- | --- | --- |
| Nc1nc(OCC2CCCCC2)c2nc[nH]c2n1 | 9 | 1 (active) | 0 (inactive) | 0 (inactive) | 0 (inactive) | 0 (inactive) | 0 (inactive) | 0 (inactive) | 0 (inactive) | 0 (inactive) | 0 (inactive) | 0 (inactive) | 0 (inactive) | 0 (inactive) | 0 (inactive) | 0 (inactive) |  |  |  |  |
| C#Cc1cccc(Nc2ncnc3cc(OCCOC)c(OCCOC)cc23)c1 [erlotinib] | ≤ 0.3 | 1 (active) | 1 (active) | 1 (active) | 1 (active) | 1 (active) | 1 (active) | 1 (active) | 1 (active) | 1 (active) | 1 (active) | 0 (inactive) | 0 (inactive) | 0 (inactive) | 0 (inactive) | 0 (inactive) | 3 | 3 | 1 | 1 |
| CC(=O)[C@@]1(O)CC[C@H]2[C@@H]3C[C@H](C)C4=CC(=O)C=C[C@]4(C)[C@@]3(F)[C@@H](O)C[C@@]21C [fluorometholone] | ≤ 0.3 | 1 (active) | 1 (active) | 1 (active) | 1 (active) | 1 (active) | 0 (inactive) | 0 (inactive) | 0 (inactive) | 0 (inactive) | 0 (inactive) | 0 (inactive) | 0 (inactive) | 0 (inactive) | 0 (inactive) | 0 (inactive) | ≤ 0.3 | ≤ 0.3 | ≤ 0.3 | ≤ 0.3 |
| O=C(O)C(CO)c1ccccc1 (centres undefined) [Tropic acid] |  | 0 (inactive) | 0 (inactive) | 0 (inactive) | 0 (inactive) | 0 (inactive) | 0 (inactive) | 0 (inactive) | 0 (inactive) | 0 (inactive) | 0 (inactive) | 0 (inactive) | 0 (inactive) | 0 (inactive) | 0 (inactive) | 0 (inactive) |  |  |  |  |
| O=c1ncn2nc(Sc3ccc(F)cc3F)ccc2c1-c1c(Cl)cccc1Cl | 9 | 1 (active) | 0 (inactive) | 0 (inactive) | 0 (inactive) | 0 (inactive) | 0 (inactive) | 0 (inactive) | 0 (inactive) | 0 (inactive) | 0 (inactive) | 0 (inactive) | 0 (inactive) | 0 (inactive) | 0 (inactive) | 0 (inactive) |  |  |  |  |
| O=C(Nc1c(Cl)cncc1Cl)c1ccc(OC(F)F)c(OCC2CC2)c1 [roflumilast] |  | 0 (inactive) | 0 (inactive) | 0 (inactive) | 0 (inactive) | 0 (inactive) | 0 (inactive) | 0 (inactive) | 0 (inactive) | 0 (inactive) | 0 (inactive) | 0 (inactive) | 0 (inactive) | 0 (inactive) | 0 (inactive) | 0 (inactive) |  |  |  |  |
| CC(C)NCC(O)c1ccc(O)c(O)c1 (centres undefined) [Isoproterenol hydrochloride] |  | 0 (inactive) | 0 (inactive) | 0 (inactive) | 0 (inactive) | 0 (inactive) | 0 (inactive) | 0 (inactive) | 0 (inactive) | 0 (inactive) | 0 (inactive) | 0 (inactive) | 0 (inactive) | 0 (inactive) | 0 (inactive) | 0 (inactive) |  |  |  |  |
| C[C@]12CCC(=O)C=C1CC[C@@H]1[C@@H]2[C@@H](O)C[C@@]2(C)[C@H]1CC[C@]2(O)C(=O)CO [hydrocortisone] | ≤ 0.3 | 1 (active) | 1 (active) | 1 (active) | 1 (active) | 1 (active) | 0 (inactive) | 0 (inactive) | 0 (inactive) | 0 (inactive) | 0 (inactive) | 0 (inactive) | 0 (inactive) | 0 (inactive) | 0 (inactive) | 0 (inactive) | ≤ 0.3 | ≤ 0.3 | ≤ 0.3 | ≤ 0.3 |
| O=C(O)CCc1ccccc1 [Hydrocinnamic acid] |  | 0 (inactive) | 0 (inactive) | 0 (inactive) | 0 (inactive) | 0 (inactive) | 0 (inactive) | 0 (inactive) | 0 (inactive) | 0 (inactive) | 0 (inactive) | 0 (inactive) | 0 (inactive) | 0 (inactive) | 0 (inactive) | 0 (inactive) |  |  |  |  |
| C[C@@H]1O[C@@H](OC[C@H]2O[C@@H](Oc3c(-c4ccc(O)c(O)c4)oc4cc(O)cc(O)c4c3=O)[C@H](O)[C@@H](O)[C@@H]2O)[C@H](O)[C@H](O)[C@H]1O [Quercétine-3-rutinoside] | 9 | 1 (active) | 0 (inactive) | 0 (inactive) | 0 (inactive) | 0 (inactive) | 0 (inactive) | 0 (inactive) | 0 (inactive) | 0 (inactive) | 0 (inactive) | 0 (inactive) | 0 (inactive) | 0 (inactive) | 0 (inactive) | 0 (inactive) |  |  |  |  |
| COc1ccc([C@@H]2CNC(=O)C2)cc1OC1CCCC1 [(R)-(-)-Rolipram] |  | 0 (inactive) | 0 (inactive) | 0 (inactive) | 0 (inactive) | 0 (inactive) | 0 (inactive) | 0 (inactive) | 0 (inactive) | 0 (inactive) | 0 (inactive) | 0 (inactive) | 0 (inactive) | 0 (inactive) | 0 (inactive) | 0 (inactive) |  |  |  |  |
| O=C(O)CCNC(=O)c1ccc(/N=N/c2ccc(O)c(C(=O)O)c2)cc1 [balsalazide] |  | 0 (inactive) | 0 (inactive) | 0 (inactive) | 0 (inactive) | 0 (inactive) | 0 (inactive) | 0 (inactive) | 0 (inactive) | 0 (inactive) | 0 (inactive) | 0 (inactive) | 0 (inactive) | 0 (inactive) | 0 (inactive) | 0 (inactive) |  |  |  |  |
| COc1cc(C[C@H]2C(=O)OC[C@@H]2Cc2ccc(OC)c(OC)c2)ccc1O [Arctigenin] | 3 | 1 (active) | 1 (active) | 1 (active) | 1 (active) | 1 (active) | 1 (active) | 1 (active) | 1 (active) | 1 (active) | 1 (active) | 0 (inactive) | 0 (inactive) | 0 (inactive) | 0 (inactive) | 0 (inactive) | 3 | 3 | 3 | 9 |
| C[C@H]1[C@H](C)CC[C@]2(C(=O)O)CC[C@]3(C)C(=CC[C@@H]4[C@@]5(C)CC[C@H](O)C(C)(C)[C@@H]5CC[C@]43C)[C@H]12 [Ursolic acid] |  | 0 (inactive) | 0 (inactive) | 0 (inactive) | 0 (inactive) | 0 (inactive) | 0 (inactive) | 0 (inactive) | 0 (inactive) | 0 (inactive) | 0 (inactive) | 0 (inactive) | 0 (inactive) | 0 (inactive) | 0 (inactive) | 0 (inactive) |  |  |  |  |
| NC(=O)c1ccc(N(C(N)=O)c2c(F)cccc2F)nc1-c1ccc(F)cc1F | 9 | 1 (active) | 0 (inactive) | 0 (inactive) | 0 (inactive) | 0 (inactive) | 0 (inactive) | 0 (inactive) | 0 (inactive) | 0 (inactive) | 0 (inactive) | 0 (inactive) | 0 (inactive) | 0 (inactive) | 0 (inactive) | 0 (inactive) |  |  |  |  |
| COc1cc2ncnc(Nc3ccc(O)c(Br)c3)c2cc1OC | 1 | 1 (active) | 1 (active) | 1 (active) | 1 (active) | 1 (active) | 1 (active) | 1 (active) | 1 (active) | 1 (active) | 1 (active) | 1 (active) | 1 (active) | 1 (active) | 1 (active) | 0 (inactive) | 3 | 3 | 1 | 3 |
| N=C(N)NN=Cc1c(Cl)cccc1Cl [guanabenz] |  | 0 (inactive) | 0 (inactive) | 0 (inactive) | 0 (inactive) | 0 (inactive) | 0 (inactive) | 0 (inactive) | 0 (inactive) | 0 (inactive) | 0 (inactive) | 0 (inactive) | 0 (inactive) | 0 (inactive) | 0 (inactive) | 0 (inactive) |  |  |  |  |
| CCC(=O)OCC(=O)[C@@]1(OC(=O)CC)[C@@H](C)C[C@H]2[C@@H]3CCC4=CC(=O)C=C[C@]4(C)[C@@]3(Cl)[C@@H](O)C[C@@]21C [beclomethasone-dipropionate] | ≤ 0.3 | 1 (active) | 1 (active) | 1 (active) | 1 (active) | 1 (active) | 0 (inactive) | 0 (inactive) | 0 (inactive) | 0 (inactive) | 0 (inactive) | 0 (inactive) | 0 (inactive) | 0 (inactive) | 0 (inactive) | 0 (inactive) | ≤ 0.3 | ≤ 0.3 | ≤ 0.3 | ≤ 0.3 |
| NCCC(=O)NCCc1c[nH]cn1 [Carcinine] |  | 0 (inactive) | 0 (inactive) | 0 (inactive) | 0 (inactive) | 0 (inactive) | 0 (inactive) | 0 (inactive) | 0 (inactive) | 0 (inactive) | 0 (inactive) | 0 (inactive) | 0 (inactive) | 0 (inactive) | 0 (inactive) | 0 (inactive) |  |  |  |  |
| COc1ccc2c(NC(=O)Nc3cccc(C(F)(F)F)n3)ccnc2c1 | ≤ 0.3 | 1 (active) | 1 (active) | 1 (active) | 1 (active) | 1 (active) | 1 (active) | 1 (active) | 1 (active) | 1 (active) | 1 (active) | 1 (active) | 1 (active) | 1 (active) | 1 (active) | 0 (inactive) | 9 | 3 | 9 | 3 |
| CCCCC(=O)O[C@H]1CC[C@H]2[C@@H]3CCc4cc(O)ccc4[C@H]3CC[C@]12C [estradiol valerate] |  | 0 (inactive) | 0 (inactive) | 0 (inactive) | 0 (inactive) | 0 (inactive) | 0 (inactive) | 0 (inactive) | 0 (inactive) | 0 (inactive) | 0 (inactive) | 0 (inactive) | 0 (inactive) | 0 (inactive) | 0 (inactive) | 0 (inactive) |  |  |  |  |
| CCCNC(=O)NS(=O)(=O)c1ccc(Cl)cc1 [chlorpropamide] |  | 0 (inactive) | 0 (inactive) | 0 (inactive) | 0 (inactive) | 0 (inactive) | 0 (inactive) | 0 (inactive) | 0 (inactive) | 0 (inactive) | 0 (inactive) | 0 (inactive) | 0 (inactive) | 0 (inactive) | 0 (inactive) | 0 (inactive) |  |  |  |  |
| FC(F)(F)c1ccc(/C=C/c2nc(COc3ccc(CCCCn4ccnn4)cc3)co2)cc1 | ≤ 0.3 | 1 (active) | 1 (active) | 1 (active) | 1 (active) | 1 (active) | 1 (active) | 1 (active) | 1 (active) | 1 (active) | 1 (active) | 0 (inactive) | 0 (inactive) | 0 (inactive) | 0 (inactive) | 0 (inactive) | ≤ 0.3 | ≤ 0.3 | ≤ 0.3 | ≤ 0.3 |
